Source: PubChem BioAssay (EPA / NIEHS)
Inconclusive results are not listed. The source holds several records for some structures; these can differ, active in one and inactive in another. Activity calls are given as the source filed them. Rule for the calls: active = hit-call score of the fitted dose curve at least 0.9, where 1 is the maximum; inconclusive = response in the unintended direction; inactive = score below 0.9.

Tests used:
[1] = target: human Thromboxane A2 Receptor (TXA2), TBXA2R (gene 6915) (UniProt P21731); test: NVS_GPCR_hTXA2: NovaScreen (NVS) G Protein-Coupled Receptor Assay for human Thromboxane A2 Receptor (TXA2) (AID 2283282);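 note: actives reduce bound radioligand signal relative to DMSO baseline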
Chain of human Thromboxane A2 Receptor (TXA2), TBXA2R (gene 6915) (P21731 whole entry, looked up): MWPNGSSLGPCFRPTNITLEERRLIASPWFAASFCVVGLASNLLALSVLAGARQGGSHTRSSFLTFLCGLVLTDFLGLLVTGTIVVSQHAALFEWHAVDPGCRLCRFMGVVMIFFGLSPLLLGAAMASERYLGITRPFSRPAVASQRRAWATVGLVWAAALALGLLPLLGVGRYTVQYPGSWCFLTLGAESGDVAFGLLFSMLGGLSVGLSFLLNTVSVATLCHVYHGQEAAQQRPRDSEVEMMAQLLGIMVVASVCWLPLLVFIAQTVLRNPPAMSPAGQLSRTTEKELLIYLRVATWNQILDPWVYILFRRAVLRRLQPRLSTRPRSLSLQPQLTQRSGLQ
How it was run: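 Human platelet membranes tested for radioligand displacement by filtration and scintillation counting 1 h post-dose. Screened in duplicate at 25 uM; activity fitted as signal loss relative to DMSO.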

[2] = tested on: 5-hydroxytryptamine receptor 2C (pig); test: NVS_GPCR_p5HT2C: NovaScreen (NVS) G Protein-Coupled Receptor Assay for pig Serotonin, 5-Hydroxytryptamine Receptor 2C (5HT2C) (AID 2283288)
How it was run: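 Pig choroid plexus membranes; radioligand competitive binding, filter-based scintillation counting, read 1 h after dosing. Primary screen in duplicate at 25 uM; actives then run as concentration series; loss of signal versus DMSO baseline.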

[3] = target: human Opioid Receptor Mu (Opiate Mu), OPRM1 (gene 4988) (UniProt P35372); test: NVS_GPCR_hOpiate_mu: NovaScreen (NVS) G Protein-Coupled Receptor Assay for human Opioid Receptor Mu (Opiate Mu) (AID 2283290);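 note: hits lower bound tracer signal versus DMSO meaning displacement of the ligand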
Chain of human Opioid Receptor Mu (Opiate Mu), OPRM1 (gene 4988) (P35372 whole entry, looked up): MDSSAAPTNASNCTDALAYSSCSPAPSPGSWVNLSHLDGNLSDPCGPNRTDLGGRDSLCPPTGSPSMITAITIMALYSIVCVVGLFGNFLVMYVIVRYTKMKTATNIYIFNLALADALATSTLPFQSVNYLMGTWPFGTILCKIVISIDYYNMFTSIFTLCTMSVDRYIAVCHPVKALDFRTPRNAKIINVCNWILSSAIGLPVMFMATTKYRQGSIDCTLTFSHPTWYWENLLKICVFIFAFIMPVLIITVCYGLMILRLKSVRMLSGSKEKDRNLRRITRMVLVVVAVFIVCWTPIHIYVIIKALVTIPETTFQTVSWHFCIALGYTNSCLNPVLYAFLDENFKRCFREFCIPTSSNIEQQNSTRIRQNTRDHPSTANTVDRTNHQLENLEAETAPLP
How it was run: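 Radioligand displacement binding on membranes from CHO cells expressing the receptor, 2.5 h after dosing, filter-based scintillation counting; loss of signal vs DMSO baseline. Screened in duplicate at 25 uM, actives then run in concentration series.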

[4] = target: human Vasopressin 1A Receptor (V1A), AVPR1A (gene 552) (UniProt P37288); test: NVS_GPCR_hV1A: NovaScreen (NVS) G Protein-Coupled Receptor Assay for human Vasopressin 1A Receptor (V1A) (AID 2283284)
Chain of human Vasopressin 1A Receptor (V1A), AVPR1A (gene 552) (P37288 whole entry, looked up): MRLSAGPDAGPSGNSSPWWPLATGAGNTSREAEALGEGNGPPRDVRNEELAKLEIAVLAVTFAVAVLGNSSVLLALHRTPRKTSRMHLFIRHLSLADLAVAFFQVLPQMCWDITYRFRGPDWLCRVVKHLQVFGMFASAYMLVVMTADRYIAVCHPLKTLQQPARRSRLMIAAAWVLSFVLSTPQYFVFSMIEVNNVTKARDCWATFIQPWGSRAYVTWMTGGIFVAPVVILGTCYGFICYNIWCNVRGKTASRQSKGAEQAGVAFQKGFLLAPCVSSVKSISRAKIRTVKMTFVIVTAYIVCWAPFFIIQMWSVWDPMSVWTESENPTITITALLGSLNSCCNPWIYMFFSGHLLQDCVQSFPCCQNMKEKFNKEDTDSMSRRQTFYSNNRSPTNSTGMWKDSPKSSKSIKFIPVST
How it was run: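 Cell-free radioligand displacement on human platelet preparations, 1.5 h incubation, filter-based scintillation counting. Chemicals first tested in duplicate at 25 uM; actives then run in concentration-response up to 50 uM, loss of signal fitted against DMSO.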

[5] = target: Muscarinic acetylcholine receptor M2 (Homo sapiens) (UniProt P08172); test: NVS_GPCR_hM2: NovaScreen (NVS) G Protein-Coupled Receptor Assay for human Muscarinic, M2 Receptor (AID 2283273)
How it was run: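 Cell-free radioligand binding using membranes from CHO cells expressing the receptor; filter-based scintillation counting after 1 hour of compound exposure. Loss of specific binding relative to DMSO baseline; primary screen at 25 uM in duplicate, actives then run in concentration series.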

[6] = target: human Muscarinic, M4 Receptor, CHRM4 (gene 1132) (UniProt P08173); test: NVS_GPCR_hM4: NovaScreen (NVS) G Protein-Coupled Receptor Assay for human Muscarinic, M4 Receptor (AID 2283274)
Chain of human Muscarinic, M4 Receptor, CHRM4 (gene 1132) (P08173 whole entry, looked up): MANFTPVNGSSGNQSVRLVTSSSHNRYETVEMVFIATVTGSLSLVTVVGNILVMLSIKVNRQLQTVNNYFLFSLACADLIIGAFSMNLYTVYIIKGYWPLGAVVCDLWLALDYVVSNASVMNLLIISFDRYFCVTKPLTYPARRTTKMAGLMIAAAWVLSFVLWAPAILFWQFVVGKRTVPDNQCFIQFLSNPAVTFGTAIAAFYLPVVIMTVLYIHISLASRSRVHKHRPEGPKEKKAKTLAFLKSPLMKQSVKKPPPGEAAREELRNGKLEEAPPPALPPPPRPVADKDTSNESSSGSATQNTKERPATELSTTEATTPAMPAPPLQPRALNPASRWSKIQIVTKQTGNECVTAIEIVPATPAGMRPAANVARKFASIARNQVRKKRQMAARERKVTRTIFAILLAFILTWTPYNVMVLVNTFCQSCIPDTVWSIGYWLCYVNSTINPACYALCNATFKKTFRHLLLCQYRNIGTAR
How it was run: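 Cell-free radioligand displacement using CHO-derived human M4 receptor protein, 1 h after dosing; bound radioactivity by filtration and scintillation counting. Primary screen single 25 uM duplicate, actives followed in concentration series.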

[7] = target: Muscarinic acetylcholine receptor M5 (Homo sapiens) (UniProt P08912); test: NVS_GPCR_hM5: NovaScreen (NVS) G Protein-Coupled Receptor Assay for human Muscarinic, M5 Receptor (AID 2283275)
Chain of Muscarinic acetylcholine receptor M5 (Homo sapiens) (P08912 whole entry, looked up): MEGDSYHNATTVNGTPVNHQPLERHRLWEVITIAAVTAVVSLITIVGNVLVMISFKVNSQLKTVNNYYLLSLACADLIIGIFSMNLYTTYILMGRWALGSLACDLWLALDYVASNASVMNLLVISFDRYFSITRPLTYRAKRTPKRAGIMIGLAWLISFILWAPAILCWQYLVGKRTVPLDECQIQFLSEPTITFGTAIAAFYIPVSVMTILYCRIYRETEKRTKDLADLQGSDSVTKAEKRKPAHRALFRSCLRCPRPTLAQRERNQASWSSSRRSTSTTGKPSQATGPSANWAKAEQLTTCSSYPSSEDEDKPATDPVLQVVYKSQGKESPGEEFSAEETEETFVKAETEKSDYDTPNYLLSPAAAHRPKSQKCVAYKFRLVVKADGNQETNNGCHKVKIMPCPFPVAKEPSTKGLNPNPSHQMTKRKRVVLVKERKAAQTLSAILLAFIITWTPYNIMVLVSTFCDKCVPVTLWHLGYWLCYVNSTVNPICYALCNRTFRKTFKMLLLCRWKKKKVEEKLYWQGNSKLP
How it was run: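 Radioligand displacement on CHO-derived membrane preparations, 1 h, filter-based scintillation counting. Single-concentration duplicate screen at 25 uM; hits (e.g. 30% inhibition) retested in singleton concentration-response up to 50 uM. Loss of binding fitted versus DMSO.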

[8] = target: human Neurokinin, NK2 Receptor, TACR2 (gene 6865) (UniProt P21452); test: NVS_GPCR_hNK2: NovaScreen (NVS) G Protein-Coupled Receptor Assay for human Neurokinin, NK2 Receptor (AID 2283278);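 note: actives reduce bound radioligand signal relative to DMSO baseline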
Chain of human Neurokinin, NK2 Receptor, TACR2 (gene 6865) (P21452 whole entry, looked up): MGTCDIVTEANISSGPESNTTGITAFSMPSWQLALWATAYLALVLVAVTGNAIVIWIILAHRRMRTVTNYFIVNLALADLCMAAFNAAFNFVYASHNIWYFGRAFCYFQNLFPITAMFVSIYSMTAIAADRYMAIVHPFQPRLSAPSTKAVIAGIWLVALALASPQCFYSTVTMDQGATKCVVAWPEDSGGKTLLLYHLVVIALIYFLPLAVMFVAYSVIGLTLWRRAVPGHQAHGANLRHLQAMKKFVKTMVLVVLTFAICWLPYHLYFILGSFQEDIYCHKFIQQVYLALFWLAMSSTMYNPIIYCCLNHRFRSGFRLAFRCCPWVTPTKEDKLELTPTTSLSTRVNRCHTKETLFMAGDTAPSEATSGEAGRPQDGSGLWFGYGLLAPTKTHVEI
How it was run: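 Radioligand binding on membranes from CHO cells expressing receptor, filter-based scintillation read 4 h after dosing. Initial duplicate screen at 25 uM, actives in concentration series; loss of signal versus DMSO.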

[9] = target: human Neurotensin Receptor (NTS), NTSR1 (gene 4923) (UniProt P30989); test: NVS_GPCR_hNTS: NovaScreen (NVS) G Protein-Coupled Receptor Assay for human Neurotensin Receptor (NTS) (AID 2283279)
How it was run: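 Radioligand displacement on human NTSR1 protein from CHO cells, cell-free, 1 h, filter-based scintillation counting. Primary screen at 25 uM in duplicate; hits rerun in concentration-response up to 50 uM.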

[10] = target: mouse Cholecystokinin, CCK1 Receptor (CCKA), Cckar (gene 12425) (UniProt O08786); test: NVS_GPCR_mCCKAPeripheral: NovaScreen (NVS) G Protein-Coupled Receptor Assay for mouse Cholecystokinin, CCK1 Receptor (CCKA) (AID 2283285)
Chain of mouse Cholecystokinin, CCK1 Receptor (CCKA), Cckar (gene 12425) (O08786 whole entry, looked up): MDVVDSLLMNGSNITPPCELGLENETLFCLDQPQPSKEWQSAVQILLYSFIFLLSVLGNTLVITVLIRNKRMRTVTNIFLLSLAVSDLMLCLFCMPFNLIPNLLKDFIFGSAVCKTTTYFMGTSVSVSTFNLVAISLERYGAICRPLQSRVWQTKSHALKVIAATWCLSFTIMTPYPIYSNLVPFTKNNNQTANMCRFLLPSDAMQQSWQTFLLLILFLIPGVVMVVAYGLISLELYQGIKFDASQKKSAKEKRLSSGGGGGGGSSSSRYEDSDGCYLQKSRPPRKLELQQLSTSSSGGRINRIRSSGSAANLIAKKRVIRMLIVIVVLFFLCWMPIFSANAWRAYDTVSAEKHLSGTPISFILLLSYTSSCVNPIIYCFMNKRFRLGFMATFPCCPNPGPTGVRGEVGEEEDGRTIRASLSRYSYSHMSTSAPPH
How it was run: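 Radioligand competitive displacement on mouse pancreatic membranes, 2 h incubation; filter-based scintillation counting, loss of signal versus DMSO. Single-concentration screen at 25 uM in duplicate, actives retested in concentration-response up to 50 uM.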

[11] = tested on: rabbit Platelet Activating Factor Receptor (PAF), gene 100354046; test: NVS_GPCR_rabPAF: NovaScreen (NVS) G Protein-Coupled Receptor Assay for rabbit Platelet Activating Factor Receptor (PAF) (AID 2283287)
How it was run: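 Rabbit platelet membrane preparation; radioligand displacement read by filter-based scintillation counting 1 h after dosing, loss of signal versus DMSO. Primary screen in duplicate at 25 uM, actives followed up in concentration series.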

[12] = target: rat Adrenergic, Alpha 1, Non-selective Receptor (Adra1), Adra1a (gene 29412) (UniProt P43140); test: NVS_GPCR_rAdra1_NonSelective: NovaScreen (NVS) G Protein-Coupled Receptor Assay for rat Adrenergic, Alpha 1, Non-selective Receptor (Adra1) (AID 2283289)
Chain of rat Adrenergic, Alpha 1, Non-selective Receptor (Adra1), Adra1a (gene 29412) (P43140 whole entry, looked up): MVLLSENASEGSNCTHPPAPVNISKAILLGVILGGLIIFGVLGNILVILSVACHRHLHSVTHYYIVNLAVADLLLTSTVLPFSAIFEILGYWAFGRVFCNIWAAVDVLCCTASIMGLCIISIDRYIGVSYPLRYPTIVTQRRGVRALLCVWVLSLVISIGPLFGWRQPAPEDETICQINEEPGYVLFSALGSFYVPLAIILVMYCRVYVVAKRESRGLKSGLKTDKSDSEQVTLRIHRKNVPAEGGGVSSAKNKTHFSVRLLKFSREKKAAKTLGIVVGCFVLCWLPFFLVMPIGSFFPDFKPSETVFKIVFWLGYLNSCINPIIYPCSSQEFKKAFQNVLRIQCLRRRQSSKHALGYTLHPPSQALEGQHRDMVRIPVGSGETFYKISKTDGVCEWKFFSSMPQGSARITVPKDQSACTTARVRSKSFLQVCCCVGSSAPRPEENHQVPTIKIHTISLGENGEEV
How it was run: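 Rat forebrain membranes; radioligand displacement read by filter-based scintillation counting 1 h after dosing. Primary screen in duplicate at 25 uM; hits (e.g. ≥30% inhibition) rerun as concentration–response to 50 uM max. Fitted versus DMSO.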

[13] = target: guinea pig Serotonin, 5-Hydroxytryptamine Receptor 4 (5HT4), HTR4 (gene 100135548) (UniProt O70528); test: NVS_GPCR_g5HT4: NovaScreen (NVS) G Protein-Coupled Receptor Assay for guinea pig Serotonin, 5-Hydroxytryptamine Receptor 4 (5HT4) (AID 2283294)
Chain of guinea pig Serotonin, 5-Hydroxytryptamine Receptor 4 (5HT4), HTR4 (gene 100135548) (O70528 whole entry, looked up): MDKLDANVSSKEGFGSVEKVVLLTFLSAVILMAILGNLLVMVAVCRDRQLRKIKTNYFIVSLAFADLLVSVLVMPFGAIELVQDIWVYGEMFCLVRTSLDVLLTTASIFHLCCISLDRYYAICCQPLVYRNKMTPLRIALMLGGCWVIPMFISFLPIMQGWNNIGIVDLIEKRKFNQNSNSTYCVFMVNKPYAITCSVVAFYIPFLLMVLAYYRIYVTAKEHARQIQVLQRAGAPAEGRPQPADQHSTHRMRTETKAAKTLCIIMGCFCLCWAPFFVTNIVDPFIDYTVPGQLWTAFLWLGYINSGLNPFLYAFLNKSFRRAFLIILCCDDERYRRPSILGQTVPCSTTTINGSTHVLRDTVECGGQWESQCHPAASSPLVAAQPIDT
How it was run: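 Guinea pig striatal membranes; radioligand competitive displacement, filtration and scintillation counting after 1 h. Primary screen in duplicate at 25 uM; actives then tested in concentration series; loss of binding signal fitted relative to DMSO.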

[14] = target: human Purinergic Receptor P2Y, P2RY1 (gene 5028) (UniProt P47900); test: NVS_GPCR_hPY2: NovaScreen (NVS) G Protein-Coupled Receptor Assay for human Purinergic Receptor P2Y (AID 2283281)
How it was run: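 Cell-free radioligand binding using U937-derived protein, 1 h after dosing, filter-based scintillation counting. Screened in duplicate at 25 uM; actives rerun as concentration-response up to 50 uM; loss of signal versus DMSO.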

[15] = target: human Leukotriene B4 Receptor 1 (LTB4-BLT1), LTB4R (gene 1241) (UniProt Q15722); test: NVS_GPCR_hLTB4_BLT1: NovaScreen (NVS) G Protein-Coupled Receptor Assay for human Leukotriene B4 Receptor 1 (LTB4-BLT1) (AID 2283271)
How it was run: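 Radioligand displacement binding on receptor extracted from human neutrophils, cell-free, 1 h after dosing; filter-based scintillation counting. Primary screen in duplicate at 25 uM, actives retested in concentration-response up to 50 uM; loss of signal versus DMSO.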

[16] = target: human Opioid Receptor Delta 1 (Opiate D1), OPRD1 (gene 4985) (UniProt P41143); test: NVS_GPCR_hOpiate_D1: NovaScreen (NVS) G Protein-Coupled Receptor Assay for human Opioid Receptor Delta 1 (Opiate D1) (AID 2283280)
How it was run: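 Radioligand displacement on membranes from CHO cells expressing the receptor, read by filter scintillation counting 1 h after dosing. Duplicate single-point screen at 25 uM, then concentration series for actives; loss of signal versus DMSO.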

[17] = target: human Orphanin, Opioid Related Nociceptin Receptor 1 (ORL1), OPRL1 (gene 4987) (UniProt P41146); test: NVS_GPCR_hORL1: NovaScreen (NVS) G Protein-Coupled Receptor Assay for human Orphanin, Opioid Related Nociceptin Receptor 1 (ORL1) (AID 2283283)
Chain of human Orphanin, Opioid Related Nociceptin Receptor 1 (ORL1), OPRL1 (gene 4987) (P41146 whole entry, looked up): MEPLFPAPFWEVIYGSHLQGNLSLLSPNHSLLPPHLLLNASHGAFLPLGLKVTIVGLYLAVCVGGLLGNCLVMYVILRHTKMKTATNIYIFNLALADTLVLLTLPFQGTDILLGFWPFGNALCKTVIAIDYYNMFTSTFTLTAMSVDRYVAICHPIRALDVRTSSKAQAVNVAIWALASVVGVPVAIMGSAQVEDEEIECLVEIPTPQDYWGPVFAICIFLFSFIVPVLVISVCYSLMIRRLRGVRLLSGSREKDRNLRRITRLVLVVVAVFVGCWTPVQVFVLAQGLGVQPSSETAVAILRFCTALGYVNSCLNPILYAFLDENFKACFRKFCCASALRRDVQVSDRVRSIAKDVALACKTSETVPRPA
How it was run: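 Filter-based radioligand displacement with receptor extracted from HEK293 cells, read 1 hour after dosing by scintillation counting. Duplicate single-point screen at 25 uM; qualifying chemicals then run in concentration-response to 50 uM, analysed relative to DMSO.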

[18] = target: rat Serotonin, 5-Hydroxytryptamine Receptor 1 (5HT1), Non-Selective Binding, Htr1a (gene 24473) (UniProt P19327); test: NVS_GPCR_r5HT1_NonSelective: NovaScreen (NVS) G Protein-Coupled Receptor Assay for rat Serotonin, 5-Hydroxytryptamine Receptor 1 (5HT1), Non-Selective Binding (AID 2283286)
Chain of rat Serotonin, 5-Hydroxytryptamine Receptor 1 (5HT1), Non-Selective Binding, Htr1a (gene 24473) (P19327 whole entry, looked up): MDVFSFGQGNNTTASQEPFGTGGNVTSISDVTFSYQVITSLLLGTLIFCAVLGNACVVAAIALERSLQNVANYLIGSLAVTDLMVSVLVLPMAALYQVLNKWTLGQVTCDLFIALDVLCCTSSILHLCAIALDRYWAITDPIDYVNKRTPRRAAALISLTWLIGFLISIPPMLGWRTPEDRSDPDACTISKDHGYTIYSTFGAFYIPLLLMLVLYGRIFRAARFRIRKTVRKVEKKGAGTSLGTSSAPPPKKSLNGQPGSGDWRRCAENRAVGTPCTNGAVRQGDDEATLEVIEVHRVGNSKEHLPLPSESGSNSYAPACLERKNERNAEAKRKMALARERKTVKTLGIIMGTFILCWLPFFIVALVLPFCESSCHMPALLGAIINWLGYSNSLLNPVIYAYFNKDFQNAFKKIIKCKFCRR
How it was run: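 Rat cortical membranes, radioligand displacement, 1 h incubation, read by filter scintillation. Primary screen in duplicate at 25 uM. Hits (e.g. ≥30% inhibition) went to concentration-response up to 50 uM, fitted as loss of binding versus DMSO.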

For `C[C@]12CC[C@@H]3c4ccc(O)cc4CC[C@H]3[C@@H]1C[C@@H](O)[C@@H]2O`, which outcome [1] is on record?
Its outcome is “inactive”.

`C=Cc1ccc(O)c(OC)c1` was tested. Which outcome [1] did it give?
Its outcome is “inactive”.

`CCC(C)c1ccccc1O` (stereo not drawn) was tested. Which AC50 [2] did it give?
The AC50 was 11.5 µM (active).

How did the outcome [3] turn out when `C=CC(=C)CC/C=C(\C)CCC=C(C)C` was run?
Its outcome is “inactive”.

Which outcome [4] does the source give for `CCCCC(CC)C(=O)O` (stereo not drawn) here?
The outcome was “inactive”.

`CC[N+](CC)(CC)Cc1ccccc1` was tested. Which AC50 [5] did it give?
Its AC50 is 21.5 µM (active).

`CCCCc1oc2ccccc2c1C(=O)c1cc(I)c(OCCN(CC)CC)c(I)c1` was tested. Which AC50 [6] did it give?
The AC50 was 4.41 µM (active).

What about the AC50 [7] of the same molecule?
Its AC50 is 4.86 µM (active).

And the AC50 [8]?
The AC50 was 11.4 µM (active).

And the AC50 [9]?
The AC50 was 7.41 µM (active).

And the outcome [4]?
The outcome was “inactive”.

What about the AC50 [10] of the same molecule?
Its AC50 is 21.6 µM (active).

And the AC50 [11]?
The AC50 was 22.5 µM (active).

And the AC50 [12]?
Its AC50 is 24.5 µM (active).

What about the AC50 [13] of the same molecule?
The AC50 was 15.7 µM (active).

With `OCC(CO)(CBr)CBr` as the molecule, how does the outcome [1] read?
Its outcome is “inactive”.

With `CCCCC=O` as the molecule, how does the outcome [14] read?
Its outcome is “inactive”.

What does the source list for `N=C(N)c1ccc(OCCCCCOc2ccc(C(=N)N)cc2)cc1`?
outcome [15]: inactive; AC50 [6]: 2.83 µM (active); AC50 [7]: 8.19 µM (active); outcome [8]: inactive; AC50 [16]: 8.49 µM (active); AC50 [17]: 27.8 µM (active); AC50 [18]: 3.44 µM (active); AC50 [2]: 10.2 µM (active); AC50 [13]: 2.4 µM (active)

With `O=C(CCCN1CCC(O)(c2ccc(Cl)cc2)CC1)c1ccc(F)cc1` as the molecule, how does the outcome [8] read?
Its outcome is “inactive”.

And the AC50 [10]?
Its AC50 is 37.3 µM (active).

And the outcome [18]?
The outcome was “inactive”.

What about the AC50 [13] of the same molecule?
Its AC50 is 1.75 µM (active).

How did the AC50 [8] turn out when `CC(C)(C)c1ccc(O)c(O)c1` was run?
Its AC50 is 16 µM (active).

What about the outcome [8] of the same molecule?
Its outcome is “inactive”.

And the AC50 [3]?
The AC50 was 17.4 µM (active).
